{"source": "PubChem BioAssay"}
{"experiment": "resazurin metabolic signal in HepG2 cells – cell-based, resazurin fluorescence, 24 h, PK04 Diversity Set, profiling panel (AID 1172); also: test concentration not given here", "conditions": "HepG2 viability, higher = more signal"}
{"compound": "CN1C(=O)C2C=CC(C(O)C3CC=CCC3)N(Nc3ccccc3)C2C1=O", "note": "(centres undefined)", "z-score": -0.488}
{"compound": "COCCCNC(=O)[C@@]1(c2ccc([N+](=O)[O-])cc2)CC(=O)N(C2CCCCC2)[C@@H]1c1ccc(CO)cc1", "z-score": 0.172}
{"compound": "Cc1ccccc1C(O)C1C=CC2C(=O)N(c3ccccc3)C(=O)C2N1Nc1ccc(C#N)cc1", "note": "(centres undefined)", "z-score": -0.709}
{"compound": "CCOC(=O)C[C@H]1[C@H](OC(=O)Cc2ccc3c(c2)OCO3)[C@@H](NC(=O)c2ccc3ccccc3c2)c2cc(OCCCO)ccc2N1C(=O)Cc1ccc(OC)cc1", "z-score": 0.329}
{"compound": "COC(=O)[C@@]1(Cc2ccccc2CN=[N+]=[N-])N=C(c2ccc(OCCCO)cc2)O[C@H]1c1ccccc1N=[N+]=[N-]", "z-score": -0.806}
{"compound": "O=C/C=C/c1ccc(/C=C/c2ccccc2)cc1", "z-score": 0.555}
{"compound": "CC(C)NC(=O)[C@@]1(Cc2ccccc2I)c2ccccc2C(=O)N(C2CCCCC2)[C@H]1c1ccc(CO)cc1", "z-score": 0.524}
{"compound": "C=CCC(OC(C)=O)[C@@H]1[C@@H](N(Cc2cccc3ccccc23)C(=O)Cc2ccc(F)cc2)c2cc(OCCCO)ccc2N1C(=O)Cc1ccc2ccccc2c1", "note": "(some centres undefined)", "z-score": 0.549}
{"compound": "CCCC=C(CCC)[C@@H](NC(=O)c1ccc(C(F)(F)F)cc1)c1ccccc1", "z-score": -0.421}
